{
  "source": "PubChem BioAssay (NCI)",
  "note": "About 79,000 compounds went through this panel and 15% of them were active in at least one assay; those are over-represented in the sample as a whole. The source made the active and inactive calls. Rule as the data show it: active = growth inhibition above about 70%; inactive = the rest.",
  "data": [
    {"test": "NCI Yeast Anticancer Drug Screen. Data for the bub3 strain (AID 167)", "conditions": "S. cerevisiae bub3 mutant strain, at 50.0 µM, active compounds read high", "in_short": "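Compounds were applied to a genetically altered yeast strain carrying a cell-cycle control defect. Growth inhibition was scored against vehicle-treated controls.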", "values": [
      {"molecule": "O=c1cc(NCc2cccc([N+](=O)[O-])c2)[nH]c(=O)[nH]1", "growth inhibition": "-5.5% (inactive)"},
      {"molecule": "CN(C)N=Nc1ccc(C(=O)N/N=C/c2ccccc2[N+](=O)[O-])cc1", "growth inhibition": "-14.7% (inactive)"},
      {"molecule": "COc1ccc(/C(C)=N/NC(N)=S)cc1OC", "growth inhibition": "-13.3% (inactive)"},
      {"molecule": "CCCCCCCCCCCCCCCCCCCCCCCCCCCCCCCCCCCCSC(=N)N", "growth inhibition": "-0.25% (inactive)"},
      {"molecule": "CCC1(C)C(=O)NC(=O)N1C(C)=O", "note": "(stereo not given)", "growth inhibition": "-12.3% (inactive)"},
      {"molecule": "CCSC1OC(C(COC(C)=O)OC(C)=O)C(OC(C)=O)C1NC(=O)OCc1ccccc1", "note": "(stereo not given)", "growth inhibition": "1% (inactive)"},
      {"molecule": "COC(=O)C1(C)CCCC2(C)c3cc(OC)ccc3C(=O)C(Cl)C12", "note": "(stereo not given)", "growth inhibition": "26.4% (inactive)"},
      {"molecule": "CCC1(CC)C(=O)N(C(=O)c2cc(OC)c(OC)c(OC)c2)N(C(=O)c2cc(OC)c(OC)c(OC)c2)C1=O", "growth inhibition": "6.75% (inactive)"},
      {"molecule": "C#CCOCC12C=CC(O1)C1C(=O)OCC12", "note": "(stereo not given)", "growth inhibition": "21% (inactive)"},
      {"molecule": "N=C(N)c1ccncc1", "growth inhibition": "4.75% (inactive)"},
      {"molecule": "Cc1ccc(S(=O)(=O)N2CCC[C@@H]2C(=O)O[C@@H]2CCC3CC=CC32)cc1", "note": "(stereo not given in full)", "growth inhibition": "-12.3% (inactive)"},
      {"molecule": "O=C(CCBr)Nc1ccccc1", "growth inhibition": "-7.35% (inactive)"},
      {"molecule": "O=C(/C=C\\c1ccccc1)OCc1ccccc1CN1CCCCC1", "growth inhibition": "10.4% (inactive)"},
      {"molecule": "C(=Nc1ccc(SSc2ccc(N=Cc3ccc4c(c3)OCO4)cc2)cc1)c1ccc2c(c1)OCO2", "growth inhibition": "8.75% (inactive)"},
      {"molecule": "O=C(NCCN1CCCC1)NC1CCCCC1", "growth inhibition": "8.2% (inactive)"},
      {"molecule": "N=c1nnc2ccc(Cl)cc2n1O", "growth inhibition": "-1.85% (inactive)"},
      {"molecule": "Cc1cc(C)c(C#N)c(N)n1", "growth inhibition": "7.7% (inactive)"},
      {"molecule": "CC(=O)CC(=O)NCC#N", "growth inhibition": "11.8% (inactive)"},
      {"molecule": "CS(=O)(=O)C(CCC(=O)c1cccs1)C(=O)c1ccccc1", "note": "(stereo not given)", "growth inhibition": "0.2% (inactive)"},
      {"molecule": "O=C(Cn1ccc(=O)[nH]c1=O)Nc1ccc(C(=O)O)c(O)c1", "growth inhibition": "-31.4% (inactive)"},
      {"molecule": "O=C1c2ccccc2-c2nnc(-c3ccc(Cl)cc3)cc21", "growth inhibition": "-24.2% (inactive)"},
      {"molecule": "C#CC[N+](C)(CC#C)CC#C", "growth inhibition": "9.7% (inactive)"},
      {"molecule": "COC(=O)C1=CON2C3CC4CC(C3)CC(C4)C12C", "note": "(stereo not given)", "growth inhibition": "-18.4% (inactive)"},
      {"molecule": "COc1ccc(C(=O)/C=C/c2ccc(OCCCCCCCCCCOc3ccc(/C=C/C(=O)c4ccc(OC)cc4)cc3)cc2)cc1", "growth inhibition": "-30.4% (inactive)"},
      {"molecule": "FC(F)(F)c1nc(Cl)c2cn[nH]c2n1", "growth inhibition": "25.9% (inactive)"},
      {"molecule": "CCCC1C(C#N)(C#N)C(C#N)=C(N)C1(C)C(C)=O", "note": "(stereo not given)", "growth inhibition": "-23.8% (inactive)"},
      {"molecule": "CCn1cc2c(=O)n3ncn(-c4ccc(Br)cc4)c3nc2n1", "growth inhibition": "-28.8% (inactive)"},
      {"molecule": "COc1ccc2cc1Oc1ccc(cc1)CC1c3c(cc(OC)c4c3Oc3cc5c(cc3O4)CCNC5C2)CCN1C", "note": "(stereo not given)", "growth inhibition": "-38.8% (inactive)"},
      {"molecule": "CCCCC/C(C)=C\\CBr", "growth inhibition": "-10.6% (inactive)"},
      {"molecule": "CCCCOC(=O)C12CCCCC1O2", "note": "(stereo not given)", "growth inhibition": "-29.1% (inactive)"},
      {"molecule": "O=c1[nH]c(=O)n(C2CC(O)C(CO)O2)cc1/C=C/Br", "note": "(stereo not given)", "growth inhibition": "7.35% (inactive)"},
      {"molecule": "O=C(Nc1ccc(S(=O)(=O)/N=c2\\ncccn2C(=O)C(C(F)(F)F)C(F)(F)F)cc1)C(C(F)(F)F)C(F)(F)F", "growth inhibition": "28.4% (inactive)"},
      {"molecule": "c1ccc2c(-c3ccncc3)c3ccccc3cc2c1", "growth inhibition": "6.5% (inactive)"},
      {"molecule": "CCN(C(=O)CCl)c1ccccc1", "growth inhibition": "-7.25% (inactive)"},
      {"molecule": "CN(C)NC(=O)CC#N", "growth inhibition": "-6% (inactive)"},
      {"molecule": "COC(=O)C1C(O)C(C)C(OC(C)=O)C(C)/C=C\\C=C(C)C(=O)Nc2c(C)c(OC(C)=O)c3c(c2O)C(=O)C(C)=C2OCOC(=C23)C(C)=CC(C)(O)C(O)C(C)C1O", "note": "(stereo not given)", "growth inhibition": "26.8% (inactive)"},
      {"molecule": "O=C1C(C2CCCCC2)=C2OCC3COC2(O3)c2ccccc21", "note": "(stereo not given)", "growth inhibition": "-14.6% (inactive)"},
      {"molecule": "O=C1Nc2ccccc2C1=Nc1cccc2ncccc12", "growth inhibition": "8.7% (inactive)"},
      {"molecule": "COc1ccc(Cl)[n+]([O-])n1", "growth inhibition": "-10.3% (inactive)"},
      {"molecule": "Cc1ccsc1S(N)(=O)=O", "growth inhibition": "11.4% (inactive)"}
    ]},
    {"test": "NCI Yeast Anticancer Drug Screen. Data for the mlh1 rad18 strain (AID 175)", "conditions": "S. cerevisiae mlh1 rad18 strain growth inhibition; at 50.0 µM; active compounds read high", "in_short": "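Genetically defined yeast (DNA repair-deficient) exposed to compounds; growth inhibition determined relative to vehicle.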", "values": [
      {"molecule": "O=c1cc(NCc2cccc([N+](=O)[O-])c2)[nH]c(=O)[nH]1", "growth inhibition": "6.6% (inactive)"},
      {"molecule": "CN(C)N=Nc1ccc(C(=O)N/N=C/c2ccccc2[N+](=O)[O-])cc1", "growth inhibition": "-40.8% (inactive)"},
      {"molecule": "COc1ccc(/C(C)=N/NC(N)=S)cc1OC", "growth inhibition": "3.45% (inactive)"},
      {"molecule": "CCCCCCCCCCCCCCCCCCCCCCCCCCCCCCCCCCCCSC(=N)N", "growth inhibition": "12.8% (inactive)"},
      {"molecule": "CCC1(C)C(=O)NC(=O)N1C(C)=O", "note": "(stereo not given)", "growth inhibition": "-7.55% (inactive)"},
      {"molecule": "CCSC1OC(C(COC(C)=O)OC(C)=O)C(OC(C)=O)C1NC(=O)OCc1ccccc1", "note": "(stereo not given)", "growth inhibition": "-18.1% (inactive)"},
      {"molecule": "COC(=O)C1(C)CCCC2(C)c3cc(OC)ccc3C(=O)C(Cl)C12", "note": "(stereo not given)", "growth inhibition": "5.7% (inactive)"},
      {"molecule": "CCC1(CC)C(=O)N(C(=O)c2cc(OC)c(OC)c(OC)c2)N(C(=O)c2cc(OC)c(OC)c(OC)c2)C1=O", "growth inhibition": "14.8% (inactive)"},
      {"molecule": "C#CCOCC12C=CC(O1)C1C(=O)OCC12", "note": "(stereo not given)", "growth inhibition": "41.9% (inactive)"},
      {"molecule": "N=C(N)c1ccncc1", "growth inhibition": "-1.95% (inactive)"},
      {"molecule": "Cc1ccc(S(=O)(=O)N2CCC[C@@H]2C(=O)O[C@@H]2CCC3CC=CC32)cc1", "note": "(stereo not given in full)", "growth inhibition": "-0.1% (inactive)"},
      {"molecule": "O=C(CCBr)Nc1ccccc1", "growth inhibition": "-26.4% (inactive)"},
      {"molecule": "O=C(/C=C\\c1ccccc1)OCc1ccccc1CN1CCCCC1", "growth inhibition": "12.8% (inactive)"},
      {"molecule": "C(=Nc1ccc(SSc2ccc(N=Cc3ccc4c(c3)OCO4)cc2)cc1)c1ccc2c(c1)OCO2", "growth inhibition": "17.2% (inactive)"},
      {"molecule": "O=C(NCCN1CCCC1)NC1CCCCC1", "growth inhibition": "14.8% (inactive)"},
      {"molecule": "N=c1nnc2ccc(Cl)cc2n1O", "growth inhibition": "-5.25% (inactive)"},
      {"molecule": "Cc1cc(C)c(C#N)c(N)n1", "growth inhibition": "-14.9% (inactive)"},
      {"molecule": "CC(=O)CC(=O)NCC#N", "growth inhibition": "24.6% (inactive)"},
      {"molecule": "CS(=O)(=O)C(CCC(=O)c1cccs1)C(=O)c1ccccc1", "note": "(stereo not given)", "growth inhibition": "14.4% (inactive)"},
      {"molecule": "O=C(Cn1ccc(=O)[nH]c1=O)Nc1ccc(C(=O)O)c(O)c1", "growth inhibition": "0.55% (inactive)"},
      {"molecule": "O=C1c2ccccc2-c2nnc(-c3ccc(Cl)cc3)cc21", "growth inhibition": "-18.3% (inactive)"},
      {"molecule": "C#CC[N+](C)(CC#C)CC#C", "growth inhibition": "9.2% (inactive)"},
      {"molecule": "COC(=O)C1=CON2C3CC4CC(C3)CC(C4)C12C", "note": "(stereo not given)", "growth inhibition": "-5.9% (inactive)"},
      {"molecule": "COc1ccc(C(=O)/C=C/c2ccc(OCCCCCCCCCCOc3ccc(/C=C/C(=O)c4ccc(OC)cc4)cc3)cc2)cc1", "growth inhibition": "-17.4% (inactive)"},
      {"molecule": "FC(F)(F)c1nc(Cl)c2cn[nH]c2n1", "growth inhibition": "-24.4% (inactive)"},
      {"molecule": "CCCC1C(C#N)(C#N)C(C#N)=C(N)C1(C)C(C)=O", "note": "(stereo not given)", "growth inhibition": "-34.9% (inactive)"},
      {"molecule": "CCn1cc2c(=O)n3ncn(-c4ccc(Br)cc4)c3nc2n1", "growth inhibition": "-12.2% (inactive)"},
      {"molecule": "COc1ccc2cc1Oc1ccc(cc1)CC1c3c(cc(OC)c4c3Oc3cc5c(cc3O4)CCNC5C2)CCN1C", "note": "(stereo not given)", "growth inhibition": "-25.1% (inactive)"},
      {"molecule": "CCCCC/C(C)=C\\CBr", "growth inhibition": "-3% (inactive)"},
      {"molecule": "CCCCOC(=O)C12CCCCC1O2", "note": "(stereo not given)", "growth inhibition": "-0.55% (inactive)"},
      {"molecule": "O=c1[nH]c(=O)n(C2CC(O)C(CO)O2)cc1/C=C/Br", "note": "(stereo not given)", "growth inhibition": "-18.1% (inactive)"},
      {"molecule": "O=C(Nc1ccc(S(=O)(=O)/N=c2\\ncccn2C(=O)C(C(F)(F)F)C(F)(F)F)cc1)C(C(F)(F)F)C(F)(F)F", "growth inhibition": "-26.8% (inactive)"},
      {"molecule": "c1ccc2c(-c3ccncc3)c3ccccc3cc2c1", "growth inhibition": "20.3% (inactive)"},
      {"molecule": "CCN(C(=O)CCl)c1ccccc1", "growth inhibition": "14.2% (inactive)"},
      {"molecule": "CN(C)NC(=O)CC#N", "growth inhibition": "2.75% (inactive)"},
      {"molecule": "COC(=O)C1C(O)C(C)C(OC(C)=O)C(C)/C=C\\C=C(C)C(=O)Nc2c(C)c(OC(C)=O)c3c(c2O)C(=O)C(C)=C2OCOC(=C23)C(C)=CC(C)(O)C(O)C(C)C1O", "note": "(stereo not given)", "growth inhibition": "20.9% (inactive)"},
      {"molecule": "O=C1C(C2CCCCC2)=C2OCC3COC2(O3)c2ccccc21", "note": "(stereo not given)", "growth inhibition": "-30.7% (inactive)"},
      {"molecule": "O=C1Nc2ccccc2C1=Nc1cccc2ncccc12", "growth inhibition": "15.4% (inactive)"},
      {"molecule": "COc1ccc(Cl)[n+]([O-])n1", "growth inhibition": "-29.6% (inactive)"},
      {"molecule": "Cc1ccsc1S(N)(=O)=O", "growth inhibition": "-6.75% (inactive)"}
    ]}
  ]
}
